In the library only some 1.2% were active in any assay of this set; here they are far more common.
RXFP1 agonist: agonists of human relaxin receptor RXFP1; 0.3% of 370,000 active; HEK293T-RXFP1 cAMP TR-FRET, 30 min; response scale: percent of porcine relaxin response, buffer zero; Q9HBX9; Potency, µM (titrated, usually from 57.5 µM), for the others: top-dose activation, hits mostly activators; note: potency is the fitted concentration of half-maximal effect; % is set by controls: 0 for no effect and ±100 for the full control effect; nearly all actives have a fitted effect of over 60% in size
Target sequence (Q9HBX9 whole entry, looked up): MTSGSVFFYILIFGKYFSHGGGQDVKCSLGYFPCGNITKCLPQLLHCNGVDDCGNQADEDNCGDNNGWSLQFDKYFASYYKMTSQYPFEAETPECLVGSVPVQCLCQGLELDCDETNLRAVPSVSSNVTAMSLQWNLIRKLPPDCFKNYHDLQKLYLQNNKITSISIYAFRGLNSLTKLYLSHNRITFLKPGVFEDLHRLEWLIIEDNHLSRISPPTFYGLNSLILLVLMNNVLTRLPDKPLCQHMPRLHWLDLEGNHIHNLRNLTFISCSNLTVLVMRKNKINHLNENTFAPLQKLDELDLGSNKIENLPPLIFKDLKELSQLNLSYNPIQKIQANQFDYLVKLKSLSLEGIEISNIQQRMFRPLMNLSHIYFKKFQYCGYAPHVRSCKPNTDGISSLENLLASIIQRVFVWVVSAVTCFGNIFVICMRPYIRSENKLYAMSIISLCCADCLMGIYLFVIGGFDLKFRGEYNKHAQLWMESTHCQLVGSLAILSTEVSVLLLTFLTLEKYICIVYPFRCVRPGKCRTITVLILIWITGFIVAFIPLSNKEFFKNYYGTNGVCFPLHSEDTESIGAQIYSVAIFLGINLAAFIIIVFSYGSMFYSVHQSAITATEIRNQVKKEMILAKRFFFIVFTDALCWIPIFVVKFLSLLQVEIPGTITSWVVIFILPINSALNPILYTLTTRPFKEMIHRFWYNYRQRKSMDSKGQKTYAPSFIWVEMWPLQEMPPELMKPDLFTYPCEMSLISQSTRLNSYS
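Agonist response is measured as cAMP accumulation in an RXFP1-transfected HEK293T line under PDE4 inhibition. Values are scaled between buffer-only and 29 nM porcine relaxin, and EC50s come from standard Hill equation fits.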
CCT modulator: cytosolic chaperonin activity modulation; 0.3% of 360,000 active; activity change, % (no concentration beside the values), hits read low; purified chaperonin ATPase assay, HTRF ADP detection, 30 min; in the data active = activity change below about -30%; note: % is set by controls: 0 for no effect and ±100 for the full control effect
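TRiC at 40 or 20 nM final (batch-dependent) in 30 mM Tris pH 7.4, 100 mM KCl, 5 mM MgCl2, 1 mM DTT, with compound at single 76 uM and 10 uM ATP, 30 min at 37 deg C. ADP detected by HTRF Transcreener, 665/615 ratio.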
gsp ag: gsp mutant agonism. gsp mutant cells, cAMP HTRF, 30 min. Potency, µM (series often up to 76.9 µM), without a hit: at the highest dose activation (cAMP increase), hits mostly activators. 0.13% of 340,000 active; active = well fitted activation curve with a large enough effect; inconclusive = small, poorly fitted or top-dose-only effect, or another doubt; inactive = no such curve, though single readings can be large or run the other way; cell line not stated here;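 note: phosphodiesterase inhibitor Ro 20-1724 added with compounds to block cAMP breakdown; potency is the fitted concentration of half-maximal effect; nearly all actives have a fitted effect of over 60% in size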
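Cells in DMEM/10% FBS with G418 were pretreated with compounds in DMSO plus […] (300 uM stock) for 30 min at 37C. cAMP was measured by HTRF (cAMP-d2 plus anti-cAMP antibody-K) after 30 min at room temperature.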
gsp antagonist: antagonists of gsp mutant (McCune-Albright syndrome). gsp-mutant cells, cAMP HTRF, 30 min. Potency, µM (titrated, usually from 76.9 µM), without a hit: top-dose activity change, negative = inhibition, actives largely listed as inhibitors. 0.4% of 340,000 active. AID 624288; calls by dose curve; cell line not stated here;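 note: intracellular cAMP measured with PDE inhibitor Ro 20-1724 present during compound exposure; potency is the fitted concentration of half-maximal effect; % is set by controls: 0 for no effect and ±100 for the full control effect; nearly all actives have a fitted effect of over 65% in size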
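HTRF cAMP read-out (cAMP-d2 plus anti-cAMP antibody-K in lysis buffer, 30 min RT). Before lysis, cells are exposed to compounds with […] for 30 min at 37C in DPBS containing Ca/Mg, BSA and Tween 20.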
Mm-Cpn inhibitor: M. maripaludis TRiC chaperonin inhibition | purified Mm-Cpn ATPase, ADP Transcreener TR-FRET | Potency, µM (doses to about 76.9 µM), without a hit: at the highest dose activity, negative = inhibition, actives largely listed as inhibitors | 0.031% of 330,000 active; note: potency is the fitted concentration of half-maximal effect; % is set by controls: 0 for no effect and ±100 for the full control effect; nearly all actives have a fitted effect of over 80% in size
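ATPase turnover read by TR-FRET ADP competition (Eu cryptate antibody/ADP-d2, 665/590 nm): 10uM ATP final, 25nM Mm-CPN final, 30 min 37degC after 10-min compound preincubation, pH 7.4 Tris/KCl/MgCl2/DTT buffer.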
RXFP1 antagonist: blocks the human relaxin receptor RXFP1; Q9HBX9; HEK293-RXFP1, relaxin-stimulated cAMP HTRF, 30 min; hits give low values; activity change, negative = inhibition, % at 57.5 µM; 0.59% of 350,000 active;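 active = activity change of -60% or lower, but not beyond a set lower limit; inconclusive = change between -60% and -40%, or beyond the set limit; inactive = change above -40%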; note: % is set by controls: 0 for no effect and ±100 for the full control effect
* = called active by the depositor; ? = inconclusive; nt = no result shown; [ ] = another dose, or the depositor's remark. Unless noted, calls come from the whole dose curve; as a rule, active = well fitted curve in the direction sought with a large enough effect; inconclusive = small, poorly fitted or top-dose-only effect, or another doubt; inactive = no such curve, though single readings can be large; an effect the other way counts as inactive or inconclusive.

SMILES	RXFP1 agonist	CCT modulator	gsp ag	gsp antagonist	Mm-Cpn inhibitor	RXFP1 antagonist
CN(C)c1cccc(C(=O)OCCCC(=O)c2ccc(F)cc2)c1	1%	-38*	-8%	-15%	-1%	-28
CC1CCN(C(=O)c2cc3ccccc3o2)CC1	2%	-36*	-2%	-7%	0%	-2
Cc1ccc2c(c1)c1c(n2CC(O)CNC2CCCC2)CCCC1 (stereo not given)	0%	0	4%	-6%	1%	-82*
O=S(=O)(Nc1ccc(N=Nc2ccc(O)c3ccccc23)cc1)c1ccccc1	0%	-3	13%	?	2%	-34
COc1ccc(-c2csc(N3CCN(C(=O)c4ccccc4)CC3)n2)cc1	0%	0	-32%	35µM*	0%	-24
COc1ccccc1-c1nn2c(=O)cc(CN3CCN(C(=O)/C=C/c4ccccc4)CC3)nc2s1	3%	nt	nt	nt	nt	nt
O=C(O)c1sccc1S(=O)(=O)N1CCN(c2ccc(C(F)(F)F)cn2)CC1	1%	1	?	6%	-2%	-10
C=CCOc1ccc(C2C(C(=O)c3cccs3)=C(O)C(=O)N2c2nnc(C)s2)cc1 (stereo not given)	nt	2	32µM*	26%	nt	-12
O=C(CCNS(=O)(=O)c1ccc2c(c1)CCN2C(=O)C1CC1)N1CCN(c2cccc(C(F)(F)F)c2)CC1	1%	nt	nt	nt	nt	nt
Nc1cc(C(F)(F)F)ccc1NCCc1ccccn1	3%	-107*	-31%	4%	-5%	2
COc1cc(OC)c(OC)cc1/C=N/Nc1nc2ccccc2[nH]1	-4%	-3	-7%	-1%	-5%	-4
C=CCn1c(=O)n([C@@H]2O[C@H](CO)[C@@H](O)[C@H]2O)c2nc(N)[nH]c(=O)c21	nt	nt	nt	nt	nt	-3
Cc1sccc1Br	nt	nt	nt	nt	nt	13
Cc1ccc(-c2noc(C3CCCN(C(=O)c4ccccc4Br)C3)n2)cc1 (stereo not given)	0%	-4	-14%	45µM*	0%	6
Cc1nc2c(C(=O)NCCC3=CCCCC3)c[nH]n2c(=O)c1Cl	-2%	-39*	0%	-6%	1%	-3
Cc1cc(O)c(C(c2cccc(Cl)c2)N2CCN(c3ccccc3)CC2)c(=O)n1Cc1ccco1 (stereo not given)	3%	nt	nt	nt	nt	-30
COc1ccccc1C1=Nn2c(nc3sc(C(=O)Nc4ccccc4Cl)c(C)c3c2=O)SC1	1%	nt	nt	nt	nt	9
CCOC(=O)C1(Cc2ccccc2C(F)(F)F)CCN(C2CCN(C(C)=O)CC2)CC1	1%	1	6%[15.4 µM]	-1%	2%	-63*
CCOc1ccc(N2C(=O)S/C(=C\c3ccc(O)c(OCC)c3)C2=O)cc1	1%	-1	?	-28%	-3%	0
COc1cc2c(cc1OC)C(COc1cc(C)cc(C)c1)N(C(=O)COc1ccccc1)CC2 (stereo not given)	5%	nt	nt	nt	nt	nt
CC1CCc2cc(F)ccc2N1C(=O)CSc1nnc2c(n1)[nH]c1ccccc12 (stereo not given)	0%	-2	0%[15.4 µM]	-25%	0%	-62*
CC(=O)c1cccc(NC(=S)NC(=O)c2ccc(Br)cc2)c1	2%	-40*	14%	4%	-3%	nt
Cn1cc(C(=O)C(=O)NCCc2ccccc2)c2ccccc21	5%	-51*	-22%	16%	3%	17
CCC1CCCCN1C(=O)CSc1nnc2nc(C)cc(C)n12 (stereo not given)	2%	-40*	7%	-14%	-1%	-3
O=S(=O)(Nc1nc2ccccc2nc1Nc1ccc2c(c1)OCO2)c1ccccc1	0%	0	0%	-9%	1%	nt
SMILES	RXFP1 agonist	CCT modulator	gsp ag	gsp antagonist	Mm-Cpn inhibitor	RXFP1 antagonist
O=C(O)CSc1ccc2ccccc2n1	?	1	?	7%	-8%	22
Cc1ccc(O)c(-c2n[nH]c3c2C(c2ccccc2F)N(Cc2ccco2)C3=O)c1 (stereo not given)	-2%	nt	nt	nt	nt	-69*
Cc1cc(NC(=O)CSc2nc3ccccc3cc2C#N)no1	-4%	-94*	-2%[15.4 µM]	-19%	-6%	-3
Cc1cccc(C(=O)Nc2ccc3nc(SCC(=O)N4CCCC4)sc3c2)c1	-2%	nt	nt	nt	nt	-66*
Cn1cc(S(C)=O)c(=O)c2ccc(F)cc21 (stereo not given)	nt	nt	nt	nt	nt	-15
CC(C)(C)NC(=O)c1cccc(NC(=O)Cc2cccs2)c1	-1%	3	9%[15.4 µM]	9%	-6%	7
COc1ccc(S(=O)(=O)N(C)C)cc1NC(=O)CSc1nncs1	18µM*	-1	44%[15.4 µM]	19%	-1%	8
O=c1[nH]c2ccc(S(=O)(=O)N3CCC(Cc4ccccc4)CC3)cc2o1	2%	-1	8%	25µM*	0%	-6
Cc1ccc(CN2C(=O)C(=O)c3cc(Br)cc(C)c32)cc1	1%	nt	nt	nt	nt	-62*
COc1ccccc1-c1cc(NC(C)=O)c2ncc(-c3ccccc3)n2c1	nt	-6	nt	nt	nt	nt
CCOC(=O)C1C(=O)CC(C)(O)C(C(=O)OCC)C1c1ccccc1 (stereo not given)	2%	-1	-28%	-1%	1%	-13
Cc1ccc(N2CCN(C(=O)c3cc(S(=O)(=O)N4CCCCC4)c[nH]3)CC2)c(C)c1	1%	nt	nt	nt	nt	-19
O=C(Nc1ccc(F)c(Cl)c1)Nc1csc2ccccc12	0%	-1	8%[15.4 µM]	35µM*	-3%	-40
N#CC(C#N)=C(Nc1ccc(F)cc1)SCc1cccc(F)c1	1%	0	1%	32µM*	-5%	13
Cc1cccc(/C=C(\C#N)C(=O)Nc2ccccn2)c1	4%	1	?	6%	-1%	7
Cc1ccc(Cl)cc1-n1ncc2c(NCc3ccc(F)cc3)ncnc21	-3%	nt	nt	nt	nt	-65*
Cc1ccc(-c2cn3c4c(=O)n(C)c(=O)n(C)c4nc3n2-c2cccc(Cl)c2)cc1	0%	nt	nt	nt	nt	-14
O=C(N/N=C/c1cn(-c2cccs2)nc1-c1ccccc1)c1ccccc1O	2%	-3	-8%	28µM*	-9%	-88*
Cc1nc2ccc(S(=O)(=O)Nc3cccc(-c4nc5cccnc5s4)c3C)cc2s1	2%	-1	12%	35µM*	?	-27
Cc1cccc(NC(=O)CN(C)S(=O)(=O)c2ccc(Cl)cc2)n1	0%	2	-5%	11%	2%	-8
O=c1c(-c2ccc(Cl)cc2)c(C(F)(F)F)oc2c(CN3CCCCC3)c(O)ccc12	1%	nt	nt	nt	nt	-3
O=C(CCn1nc(-c2ccccc2)c2ccccc2c1=O)Nc1cccnc1	4%	0	-94%	-2%	0%	-6
CCOCCCNc1ncnc2c1[nH]c1ccccc12	1%	2	28%	-22%	-3%	-6

Compound activity from PubChem BioAssay.
